# Source: PubChem BioAssay
# The list is not random: actives were taken first. Their share in the collection is about 18%.
# DT40 TDP1 CPT: DT40-hTDP1 cell growth loss with CPT | chicken DT40 Tdp1-/-;hTDP1 cells + 20 nM CPT, ATP luminescence, 48 h | Potency, µM (doses to about 46.2 µM), for inactives: at the highest dose activity change, negative = growth inhibition, hits mostly inhibitors | 420,000 tested, 12% active | AID 686979; note: potency is the fitted concentration of half-maximal effect; nearly all actives have a fitted effect of over 55% in size
#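 Cell growth measured by CellTiter-Glo luminescence after a minimum 48 h, 37 C compound exposure with 20 nM CPT in Tdp1-knockout DT40 cells stably expressing hTDP1, seeded 400/well; qHTS titration format.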
# DT40 TDP1 no CPT: qHTS for Inhibitors of human tyrosyl-DNA phosphodiesterase 1 (TDP1): qHTS in cells in absence of CPT | 420,000 tested, 15% active | Potency, µM (highest dose often 46.2 µM), for the others: at the top dose activity change, negative = growth inhibition, most hits filed as inhibitors | DT40 Tdp1-/- hTDP1 cells, no CPT, ATP luminescence, 48 h; note: potency is the fitted concentration of half-maximal effect; nearly all actives have a fitted effect of over 55% in size
#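 DT40 Tdp1-/-;hTDP1 cells, no CPT (DMSO vehicle only), 400 cells/well; compounds pin-transferred; ≥48 hr, 37 °C; CellTiter-Glo 30 min RT dark, luminescence read.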
# LDHA inh: blocks human lactate dehydrogenase A; purified LDHA, NADH/diaphorase-resazurin fluorescence; active compounds read low; AID 1347041; P00338; 480,000 tested, 0.15% active; activity change, % (values are at about 110 or 230 µM); in the data active = activity change below about -30%; inconclusive = mostly about -25% to -30%;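 note: plate controls were DMSO wells for no effect and wells without enzyme for full effect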
#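 Resorufin fluorescence (ex540/em590), read at 0 and 20 min after diaphorase/resazurin addition, reports the NADH left after a 5 min room-temperature reaction of 2 nM human LDH5 with 0.06 mM NADH and 0.2 mM pyruvate.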
# VP16 counter: counter-screen for ROR gamma inhibitors: Gal4-VP16 reporter; Drosophila S2 Gal4-VP16 UAS-luciferase, luminescence, 20 h; Potency, µM (titrated, usually from 53.6 µM), for inactives: at the top dose activity, negative = inhibition, most hits filed as inhibitors; 310,000 tested, 3.5% active;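 note: Gal4-VP16 expression switched on by copper sulfate through the metallothionein promoter; potency is the fitted concentration of half-maximal effect; nearly all actives have a fitted effect of over 50% in size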
# IL1B secr inh: blocks inflammasome-driven IL-1 beta release. THP-1 LPS/ATP IL-1B secretion, AlphaLISA, 16 h; active compounds read low. activity change, % at 57.5 µM. 360,000 tested, 4.7% active; in the data active = activity change below about -50%; inconclusive = mostly about -30% to -49%
#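 Secreted IL-1B measured by AlphaLISA bead assay after 16 h compound exposure of THP-1 cells; compounds (final up to 57.5 uM) added 1 h before LPS (250 ng/mL) and ATP (1.25 mM) stimulation; lower signal means less secretion.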
# RORgamma inh: blocks mouse ROR gamma transcriptional activity; P51450; Drosophila S2 Gal4-RORgamma UAS-luciferase reporter, 20 h; Potency, µM (highest dose often 53.6 µM), inactives show at the top dose activity change, negative = inhibition, actives largely listed as inhibitors; 310,000 tested, 5.4% active; note: potency is the fitted concentration of half-maximal effect; nearly all actives have a fitted effect of over 60% in size
# Target sequence (P51450 whole entry, looked up, the tested form may be a part): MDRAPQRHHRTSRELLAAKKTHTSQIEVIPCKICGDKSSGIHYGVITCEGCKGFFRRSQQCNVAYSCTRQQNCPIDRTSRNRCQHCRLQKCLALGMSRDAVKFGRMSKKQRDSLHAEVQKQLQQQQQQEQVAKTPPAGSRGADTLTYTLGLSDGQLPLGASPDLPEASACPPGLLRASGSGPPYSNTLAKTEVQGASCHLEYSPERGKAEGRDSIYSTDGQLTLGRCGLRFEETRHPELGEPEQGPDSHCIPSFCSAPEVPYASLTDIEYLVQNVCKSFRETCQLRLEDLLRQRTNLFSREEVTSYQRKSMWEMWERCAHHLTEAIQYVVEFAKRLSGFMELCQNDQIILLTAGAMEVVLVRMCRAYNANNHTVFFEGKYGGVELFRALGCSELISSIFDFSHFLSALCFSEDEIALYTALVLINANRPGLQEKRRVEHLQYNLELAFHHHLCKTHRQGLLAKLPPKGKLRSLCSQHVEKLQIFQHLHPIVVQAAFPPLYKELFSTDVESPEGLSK
#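 Using a luciferase readout, inhibitors were identified by reduced reporter activity in Drosophila cells coexpressing a copper-inducible Gal4–ROR gamma fusion and UAS-driven Photinus luciferase, incubated 20 hr after 700 uM copper sulfate.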
# Starred values were filed as active, the others as inactive; ? = inconclusive; . = no result given; [ ] = another dose, or the depositor's remark. Unless noted, calls come from the whole dose curve; as a rule, active = well fitted curve in the direction sought with a large enough effect; inconclusive = small, poorly fitted or top-dose-only effect, or another doubt; inactive = no such curve, though single readings can be large; an effect the other way counts as inactive or inconclusive. Unless noted, % is set by controls: 0 for no effect and ±100 for the full control effect.
SMILES,DT40 TDP1 CPT,DT40 TDP1 no CPT,LDHA inh,VP16 counter,IL1B secr inh,RORgamma inh
COc1cccc(-c2ccc(NC(=O)C3CCCN(Cc4cnc(N(C)C)s4)C3)cc2)c1 (stereo not drawn),18µM*,23µM*,1,1%,15,3%
COc1ccccc1NC1(c2nnnn2-c2ccccc2)CCCCC1,.,.,0,.,.,.
Fc1cccc(Nc2c3c(nc4ccccc24)CCC3)c1,?,26µM*,-2,-14%,?,10%
CCOC(=O)C(=CNc1nc(-c2ccccc2)c(C(=O)Nc2ccc(-c3ccccc3)cc2)s1)C(=O)OCC,16µM*,?,-5,1%,57,7%
Cc1cc(Nc2ccc(Cl)cc2)nc(-c2ccccc2O)n1,?,26µM*,-3,19%,-23,40%
CCCC(=O)C1=C(O)C(C(=O)OC)C(C)(C)CC1=Nc1ccc(Br)cc1 (stereo not drawn),?,23µM*,-5,-19%,-9,-3%
Cc1ccc(C(=O)C(Sc2ncccn2)c2ccc(C)cc2)cc1 (stereo not drawn),.,.,3,.,.,.
CN1CCC/C1=C\C(=O)c1ccccc1,.,.,4,.,.,.
CN1CCN(c2nnc(-c3cccs3)c3ccccc23)CC1,9%,-12%,-2,0%,-54*,20%
Cc1nn(-c2ccccc2)c(-c2ccccc2[N+](=O)[O-])c1CC#N,?,16µM*,-6,.,10,.
COc1ccccc1CNC(=O)C1=C(c2ccccc2)c2cc(Cl)ccc2S(=O)(=O)N1C,.,.,-9,.,.,.
CC1CCCCC1NC(=O)c1cccc(S(=O)(=O)N2CCN(C)CC2)c1 (stereo not drawn),23%,1%,-1,.,11,.
COc1cc(C(=O)OCc2ccc(C#N)cc2)cc(OC)c1OC,.,.,1,.,.,.
CN(Cc1ccccc1)C(=O)Cn1nnc(-c2ccccc2)c1COc1ccc2ccccc2c1,23µM*,18µM*,1,.,-7,.
C/C(=N/NC(=O)c1cccs1)c1cccs1,-11%,-8%,-2,-2%,-14,?
CC1CC1c1ccc(/C=C(\C#N)C(=O)Nc2ccccc2Cl)o1 (stereo not drawn),-21%,?,6,26%,-17,?
ClC(Cl)(Cl)c1nc(N/N=C/c2ccncc2)c2ccccc2n1,-18%,?,-7,-13%,11,?
O=S(=O)(NCCc1csc(-c2cccnc2)n1)c1cccs1,?,?,-15,4%,-13,7%
Cc1ccc(SCc2ccc(C(=O)Nc3ccccc3C)cc2)cc1,.,.,4,.,.,.
S=c1[nH]nc(-c2ccc(Br)cc2)n1-c1ccc(Br)cc1,4%,-16%,-8,?,27,11µM*
CSc1cccc(NC(=O)c2ccc(F)cc2F)c1,.,.,4,.,.,.
Cc1onc(-c2ccccc2)c1C(=O)NNC(=S)NC(=O)/C=C/c1cccs1,16µM*,23µM*,-6,4.5µM*,30,3.5µM*
COC(=O)c1ccc(CSC(=N)N)o1,16µM*,?,-10,1%,.,-4%
COc1ccc(/C=N/NC(=O)c2nnn(-c3nonc3N)c2C)cc1OC,?,-9%,-6,.,-4,.
CCOc1ccccc1N(CC(=O)NCC1CCCO1)C(=O)CCC(=O)Nc1cc(C)on1 (stereo not drawn),2%,-16%,-8,8%,1,-37%
SMILES,DT40 TDP1 CPT,DT40 TDP1 no CPT,LDHA inh,VP16 counter,IL1B secr inh,RORgamma inh
C=CCC[C@H](Cc1ccc(F)cc1)C(=O)OC[C@@H](NC(=O)[C@H](CC=C)CC(=O)NCCO)C(C)(C)C,?,?,3,.,-4,.
CC(=O)c1cccc(NC(=O)c2ccc(N(Cc3ccc(C)cc3)S(C)(=O)=O)cc2)c1,16µM*,?,-1,3%,-30,0%
CCCc1ccc(S(=O)(=O)NCCc2cccc3cccnc23)cc1,.,.,0,.,.,.
O=C1NC(Cc2c[nH]c3ccccc23)C(=O)N1Cc1ccc(CN2C(=O)NC(Cc3c[nH]c4ccccc34)C2=O)cc1 (stereo not drawn),?,23µM*,-9,-9%,-14,0%
S=c1[nH]nc(C2CCCCC2)n1/N=C/c1cccc(Br)c1,-6%,-21%,-5,-13%,9,2µM*
COC(=O)c1ccccc1NC(=O)Cn1c(=O)n(Cc2ccccc2)c(=O)c2c(C)c(C)sc21,2%,-10%,-1,4%,10,3%[10 µM]
COc1ccc2nc(C)cc(SCC(=O)N/N=C/c3ccc(O)cc3O)c2c1,?,?,-3,?,?,18µM*
CCN(CC)C(=O)c1c(NC(=O)c2cccc(C)c2)sc2c1CCC(C)C2 (stereo not drawn),23µM*,16µM*,-9,.,.,.
O=C(CSc1nc(CN2CCOCC2)nc2ccccc12)NCC1CCCCC1,.,.,-1,.,.,.
CCCCC(Sc1nnc(C)n1-c1cccc(C)c1)C(=O)Nc1cc(C)on1 (stereo not drawn),.,.,3,.,.,.
COc1ccc2c(c1)c(=O)c(S(=O)(=O)c1ccc(F)cc1)cn2Cc1ccccc1Cl,0.26µM*,0.23µM*,-7,.,.,.
O=C(c1ccc(F)cc1)N(Cc1ccccc1)C1CCS(=O)(=O)C1 (stereo not drawn),-17%,-21%,1,3%,23,4%
COc1ccc(NC(=O)CN2C(=O)COc3ccc(S(=O)(=O)N4CCCCC4)cc32)cc1Cl,?,15µM*,-3,.,.,.
C[C@@H]1CCCCO[C@H](CN(C)Cc2ccc(Cl)c(Cl)c2)[C@@H](C)CN([C@H](C)CO)C(=O)c2cc(N(C)C)ccc2O1,18µM*,23µM*,-1,.,?,.
CCOC(=O)c1ccc(NS(=O)(=O)c2ccc3c(c2)CCN3C(=O)CC)cc1,13µM*,?,-2,.,.,.
CC(C)C(=O)N1CCC(C(=O)NCC2(c3ccc(F)cc3)CC2)CC1,.,.,1,.,.,.
Cc1c([N+](=O)[O-])cc(N2C(=O)C=CC2=O)cc1[N+](=O)[O-],0.73µM*,1.6µM*,-11,.,-15,.
O=C(NCc1ccccc1)C(c1ccncc1)n1c(=O)c(-c2cc3ccccc3[nH]2)nc2ccccc21 (stereo not drawn),?,?,-2,.,-29,.
O=C(CNC(=O)NC(Cc1c[nH]c2ccccc12)C(=O)O)Nc1ccc2ccccc2c1 (stereo not drawn),.,.,0,.,.,.
Cc1nc2cc(NC(C)C(=O)Nc3ccc(C#N)cc3)ccc2o1 (stereo not drawn),.,.,62,.,.,.
